According to PubChem BioAssay (EPA / NIEHS):
Results filed as inconclusive are left out. Active and inactive are the calls of the source. How the source made its calls: active means hit-call score of the fitted dose curve at least 0.9, where 1 is the maximum; inconclusive means response in the unintended direction; inactive means score below 0.9.

Read-out: Cytochrome P450 2B6 (Homo sapiens) (UniProt P20813)
Assay: CLD_CYP2B6_48hr: CellzDirect (CLD) Gene Expression Assay for xenobiotic metabolism (CYP2B6) at 48 hours (AID 2283699);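 further: actives raise transcript level above DMSO so potency reflects induction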
In short: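 CYP2B6 transcript induction, read by quantitative nuclease protection (S1 digestion, chemiluminescent detection) 48 h after dosing, is fitted upward against 0.2% DMSO. Cultured human liver primary cells, two donor preparations, received fresh chemical daily over multiple concentrations.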

| Structure (SMILES) | AC50 | outcome |
| --- | --- | --- |
| COc1ccc(C(=CC(=O)N2CCOCC2)c2ccc(Cl)cc2)cc1OC | 3.59 µM (active) | – |
| CCOP(=O)(OCC)Oc1cc(C)nc(C(C)C)n1 | 5.53 µM (active) | – |
| CC(COc1ccc(Oc2ccccc2)cc1)Oc1ccccn1 (stereo unspecified) | 3.53 µM (active) | – |
| CC(C)N(C(=O)SCC(Cl)=C(Cl)Cl)C(C)C | 3.91 µM (active) | – |
| CSC1=N[C@@](C)(c2ccccc2)C(=O)N1Nc1ccccc1 | 1.16 µM (active) | – |
| COc1cc(OC)nc(Sc2cccc(Cl)c2C(=O)O)n1 | – | inactive |
| CC(=NC#N)N(C)Cc1ccc(Cl)nc1 | – | inactive |
| CCCCOC(=O)c1ccccc1C(=O)O | – | inactive |
| CN(C)NC(=O)CCC(=O)O | – | inactive |
| C#CCC1=C(C)C(OC(=O)C2C(C=C(C)C)C2(C)C)CC1=O (stereo unspecified) | 4.91 µM (active) | – |
| CSc1nnc(C(C)(C)C)c(=O)n1N | 20 µM (active) | – |
| O=C(O)c1cc(Oc2ccc(C(F)(F)F)cc2Cl)ccc1[N+](=O)[O-] | – | inactive |
| CCCOCC(=Nc1ccc(Cl)cc1C(F)(F)F)n1ccnc1 | – | inactive |
| CCc1cccc(CC)c1N(COC)C(=O)CCl | 3.01 µM (active) | – |
| C[N+]1(C)CCCCC1 | – | inactive |
| CCCCOC(=O)[C@@H](C)Oc1ccc(Oc2ccc(C#N)cc2F)cc1 | – | inactive |
| CCCSP(=O)(OCC)SCCC | 3.82 µM (active) | – |
| CCOP(=S)(OCC)OC(Cl)C(Cl)(Cl)Cl (stereo unspecified) | 0.0135 µM (active) | – |
| COP(=O)(NC(C)=O)SC (stereo unspecified) | – | inactive |
| CN(C)[C@@H]1C(=O)C(C(N)=O)=C(O)[C@@]2(O)C(=O)C3=C(O)c4c(O)cccc4[C@@](C)(O)[C@H]3[C@H](O)[C@@H]12 | – | inactive |
| CCCOc1nn(C(=O)NS(=O)(=O)c2ccccc2C(=O)OC)c(=O)n1C | – | inactive |
| CCOP(=O)(NC(C)C)Oc1ccc(SC)c(C)c1 (stereo unspecified) | 10.7 µM (active) | – |
| CCOP(=S)(OCC)SCCSCC | 1.68 µM (active) | – |
| CC(C)=CC1C(C(=O)OCN2C(=O)C3=C(CCCC3)C2=O)C1(C)C (stereo unspecified) | 6.64 µM (active) | – |

Read-out: not listed separately
Assay: CLD_ACTIN_48hr: CellzDirect (CLD) Gene Expression Assay for Baseline Control (Actin) at 48 hours (AID 2283702)
In short: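 Background-control actin mRNA read by qNPA chemiluminescence at 48 h. Human hepatocyte cultures from two donors received fresh multi-concentration chemical doses daily for two days; 0.2% DMSO served as vehicle baseline.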

| Structure (SMILES) | outcome |
| --- | --- |
| COc1ccc(C(=CC(=O)N2CCOCC2)c2ccc(Cl)cc2)cc1OC | inactive |
| S=C1NCCN1 | inactive |
| CC(C)N(C(=O)SCC(Cl)=C(Cl)Cl)C(C)C | inactive |
| CSC1=N[C@@](C)(c2ccccc2)C(=O)N1Nc1ccccc1 | inactive |
| CCc1cnc(C2=NC(C)(C(C)C)C(=O)N2)c(C(=O)O)c1 (stereo unspecified) | inactive |
| CC[C@H](C)[C@H]1O[C@]2(C=C[C@@H]1C)C[C@@H]1C[C@@H](C/C=C(\C)[C@@H](O[C@H]3C[C@H](OC)[C@@H](O[C@H]4C[C@H](OC)[C@@H](NC)[C@H](C)O4)[C@H](C)O3)[C@@H](C)/C=C/C=C3\CO[C@@H]4[C@H](O)C(C)=C[C@@H](C(=O)O1)[C@]34O)O2 | inactive |
| COc1cc(OC)nc(Sc2cccc(Cl)c2C(=O)O)n1 | inactive |
| CC(Oc1cccc(Cl)c1)C(=O)O (stereo unspecified) | inactive |
| CNC(=O)ON=C(SC)C(=O)N(C)C | inactive |
| COP(=O)(OC)C(O)C(Cl)(Cl)Cl (stereo unspecified) | inactive |
| CC(=NC#N)N(C)Cc1ccc(Cl)nc1 | inactive |
| N#CSCSC#N | inactive |
| CCCOCC(=Nc1ccc(Cl)cc1C(F)(F)F)n1ccnc1 | inactive |
| CC1=NNC(=O)N(/N=C/c2cccnc2)C1 | inactive |
| CCc1cccc(CC)c1N(COC)C(=O)CCl | inactive |
| CNC(=O)ON=C(C)SC | inactive |
| C[N+]1(C)CCCCC1 | inactive |
| Nc1nc(N)nc(NC2CC2)n1 | inactive |
| CCCCOC(=O)[C@@H](C)Oc1ccc(Oc2ccc(C#N)cc2F)cc1 | inactive |
| O=c1ccc(=O)[nH][nH]1 | inactive |
| CCCOc1nn(C(=O)NS(=O)(=O)c2ccccc2C(=O)OC)c(=O)n1C | inactive |
| CC(C)=CC1C(C(=O)OCN2C(=O)C3=C(CCCC3)C2=O)C1(C)C (stereo unspecified) | inactive |

Read-out: xenobiotic metabolism (CYP1A2), CYP1A2 (gene 1544)
Assay: CLD_CYP1A2_48hr: CellzDirect (CLD) Gene Expression Assay for xenobiotic metabolism (CYP1A2) at 48 hours (AID 2283703)
In short: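 Cytotoxicity was flagged yes/no from morphology, while CYP1A2 transcript induction was detected by qNPA chemiluminescence after a 48-hour exposure. Human primary hepatocyte cultures from separate donors received fresh dosing solutions daily over two days, with 0.2% DMSO as vehicle and baseline.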

| Structure (SMILES) | AC50 | outcome |
| --- | --- | --- |
| CCOP(=O)(OCC)Oc1cc(C)nc(C(C)C)n1 | 11.6 µM (active) | – |
| CC(C)N(C(=O)SCC(Cl)=C(Cl)Cl)C(C)C | – | inactive |
| CCc1cnc(C2=NC(C)(C(C)C)C(=O)N2)c(C(=O)O)c1 (stereo unspecified) | – | inactive |
| COc1cc(OC)nc(Sc2cccc(Cl)c2C(=O)O)n1 | – | inactive |
| CC(Oc1cccc(Cl)c1)C(=O)O (stereo unspecified) | – | inactive |
| CNC(=O)ON=C(SC)C(=O)N(C)C | – | inactive |
| CC(=NC#N)N(C)Cc1ccc(Cl)nc1 | – | inactive |
| CCCCOC(=O)c1ccccc1C(=O)O | – | inactive |
| CN(C)NC(=O)CCC(=O)O | – | inactive |
| C#CCC1=C(C)C(OC(=O)C2C(C=C(C)C)C2(C)C)CC1=O (stereo unspecified) | 20 µM (active) | – |
| CSc1nnc(C(C)(C)C)c(=O)n1N | 2.97 µM (active) | – |
| N#CSCSC#N | – | inactive |
| CCCOCC(=Nc1ccc(Cl)cc1C(F)(F)F)n1ccnc1 | 0.687 µM (active) | – |
| CC1=NNC(=O)N(/N=C/c2cccnc2)C1 | 8.29 µM (active) | – |
| CCc1cccc(CC)c1N(COC)C(=O)CCl | – | inactive |
| CNC(=O)ON=C(C)SC | – | inactive |
| C[N+]1(C)CCCCC1 | – | inactive |
| CCCCOC(=O)[C@@H](C)Oc1ccc(Oc2ccc(C#N)cc2F)cc1 | – | inactive |
| CCCSP(=O)(OCC)SCCC | – | inactive |
| CCOP(=S)(OCC)OC(Cl)C(Cl)(Cl)Cl (stereo unspecified) | 9.25 µM (active) | – |
| COP(=O)(NC(C)=O)SC (stereo unspecified) | – | inactive |
| CN(C)[C@@H]1C(=O)C(C(N)=O)=C(O)[C@@]2(O)C(=O)C3=C(O)c4c(O)cccc4[C@@](C)(O)[C@H]3[C@H](O)[C@@H]12 | – | inactive |
| CCCOc1nn(C(=O)NS(=O)(=O)c2ccccc2C(=O)OC)c(=O)n1C | – | inactive |
| CCOP(=O)(NC(C)C)Oc1ccc(SC)c(C)c1 (stereo unspecified) | 5.87 µM (active) | – |
| CCOP(=S)(OCC)SCCSCC | 7.27 µM (active) | – |
